Compounds with a hit are over-represented: about 1.9% of the library has one in this group of screens.
aDG glyco act: increases alpha dystroglycan glycosylation; Pro5-aDG cells, alpha-DG glycosylation AlphaScreen (IIH6); 0% Pro5, 100% B10-LARGE cell signal; activation, % at 10 µM; 360,000 tested, 0.22% active; AID 624168;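 active = activation of at least 8% versus controls, or a plate z-score of at least 8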;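 note: Pro5 are CHO cells carrying HIG-tagged alpha-DG that lacks glycosylation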
p47phox inh: inhibitors of human p47phox binding | 220,000 tested, 0.53% active | inhibition, % at 24.7 µM | p47phox/p22phox peptide binding, fluorescence polarization, 2 h;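 active = inhibition above about 30%, limit read from the data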;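 note: 0% = p47phox with labelled peptide and 100% = labelled peptide alone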
Target sequence (P14598 whole entry, looked up): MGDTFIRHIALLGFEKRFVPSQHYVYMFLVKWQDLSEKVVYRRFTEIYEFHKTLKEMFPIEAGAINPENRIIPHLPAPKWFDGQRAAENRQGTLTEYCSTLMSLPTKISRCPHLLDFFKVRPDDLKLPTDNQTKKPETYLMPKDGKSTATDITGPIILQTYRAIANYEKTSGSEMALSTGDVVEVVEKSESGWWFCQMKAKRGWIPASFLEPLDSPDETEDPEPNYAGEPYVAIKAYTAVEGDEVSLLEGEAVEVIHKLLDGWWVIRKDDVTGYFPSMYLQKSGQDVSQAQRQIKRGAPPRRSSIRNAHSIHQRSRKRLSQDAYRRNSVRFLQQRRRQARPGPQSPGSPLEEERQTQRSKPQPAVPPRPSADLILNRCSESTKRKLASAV
PG9 Ab binder: PG9 antibody binding by small molecule; TR-FRET gp120-PG9 antibody binding; inhibition, % at 6.7 µM; 360,000 tested, 0.43% active; in the data active = inhibition above about 8.5%
ZTA DNA inh: blocks Epstein-Barr virus ZTA, an EBNA-1 counter-screen; P03206; ZTA-DNA binding, fluorescence polarization; inhibition, % at 11 µM; 320,000 tested, 0.15% active; AID 2234; in the data active = inhibition above about 33%
Target sequence (P03206 whole entry, looked up): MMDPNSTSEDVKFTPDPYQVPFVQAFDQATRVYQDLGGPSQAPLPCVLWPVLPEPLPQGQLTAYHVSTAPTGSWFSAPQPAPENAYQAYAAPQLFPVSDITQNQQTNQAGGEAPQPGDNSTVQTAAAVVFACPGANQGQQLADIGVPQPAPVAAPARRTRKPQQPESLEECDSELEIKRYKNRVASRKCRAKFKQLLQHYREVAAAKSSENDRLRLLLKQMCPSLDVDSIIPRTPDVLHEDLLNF
NR1D1 modulator: Rev-erb alpha (human) modulation. activity, % at 10 µM. Rev-erbα–FITC-DNA binding, fluorescence polarization, 90 min. AID 1259318. P20393. 370,000 tested, 0.79% active;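 active = activity above about 14%, limit read from the data; passing the limit was not always enough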;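 note: 0% = DMSO wells with 35 nM protein and 100% = DMSO wells with 750 nM protein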
EBNA-1 inhibitor: blocks EBNA-1 binding to DNA | AID 1950 | inhibition, % at 14.8 µM | 300,000 tested, 0.34% active | EBNA-1 DNA binding, fluorescence polarization; in the data active = inhibition above about 28%
aDG glyco conf: alpha-DG glycosylation activation, confirmation; shares compounds with aDG glyco act; Pro5-aDG cells, IIH6 AlphaLISA; scaled to LARGE-overexpressing B10 cells as 100%; activation, % at 10 µM (by protocol); 600 tested, 17% active;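 active = activation of at least 7% in one or more replicates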;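 note: cells exposed to compound for two days before detection; 0% = DMSO-treated Pro5 cells and 100% = DMSO-treated B10-LARGE cells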
PG9 binder conf: confirmation of small molecules binding HIV-1 gp120 antibody PG9; TR-FRET PG9 antibody binding, biochemical; shares compounds with PG9 Ab binder; 1,500 tested, 90% active; inhibition, % at 6.7 µM; AID 651571; in the data active = inhibition above about 9%
PGV04 Ab binding: PGV04 control antibody binding, counter-screen | shares compounds with PG9 Ab binder | TR-FRET PGV04 antibody-gp120 binding, biochemical | inhibition, % at 6.7 µM | 1,500 tested, 95% active; in the data active = inhibition above about 9.5%
Rev-erbA confirm: confirmation of modulators of human Rev-erb alpha DNA binding. shares compounds with NR1D1 modulator. activation, % at 25 µM. Rev-erb alpha FITC-DNA binding, fluorescence polarization, 90 min. 3,000 tested, 61% active;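 active = activation at or above a set limit, or at least 3 SD above the negative control mean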;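 note: 0% = 35 nM protein with DMSO and 100% = 750 nM protein high control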
RORg DNA counter: affects RORgamma DNA binding in a Rev-erb alpha counter-screen. 910 tested, 8% active. AID 1259320. shares compounds with NR1D1 modulator. IC50, µM. purified RORgamma protein-FITC-DNA binding, fluorescence polarization;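 active = Compounds whose fitted half-maximal concentration for disrupting protein-DNA binding is below 10 micromolar; the record names Rev-erb in its text, so the target is in doubt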
An asterisk follows results filed as active; i = inactive; x = not tested or not shown.

SMILES	aDG glyco act	p47phox inh	PG9 Ab binder	ZTA DNA inh	NR1D1 modulator	EBNA-1 inhibitor	PG9 binder conf	PGV04 Ab binding	others
CCN(CCCNC(=O)C1CCN(S(=O)(=O)c2cccc3nonc23)CC1)Cc1ccccc1	8.3*	-13	-2	-7	-1	-9	x	x	aDG glyco conf=0
COc1ccc(-c2cc(C3CCN(c4ccc(C(C)=O)cc4[N+](=O)[O-])CC3)[nH]n2)cc1	10*	0	-2	-6	3	-15	x	x	aDG glyco conf=4
COC(=O)C1=C(C)NC(C)=C(C(=O)OC)C1C(=O)OCc1nc2cc(C(=O)OC)ccc2c(=O)[nH]1	0	x	0	11	1	0	x	x
C#CCNC(=O)C[C@H]1C[C@@]2(C(=O)OC)C(=C[C@H](C3CCCC3)O[C@@H]2C)N(Cc2ccc(Cl)cc2Cl)C1=O	x	x	x	x	-6	x	x	x
OC(COc1cccc2ccccc12)CN1CCN(c2cccc(Cl)c2)CC1 (stereo not given)	0	-2	0	7	0	9	x	x
CSc1nnc2c3ccccc3n(CCc3ccccc3)c2n1	0	0	3	-19	13	2	x	x
O=C(NCc1ccccc1)OCCN1C(=O)CCC12CCC(c1ccc(Cl)cc1)CC2 (stereo not given)	x	x	x	x	2	x	x	x
CC(=O)c1cccc(NC(=O)c2cc(-c3cccs3)on2)c1	0	x	24*	4	33*	-9	29*	47*	Rev-erbA confirm=11
COc1cc(NC(=O)c2cc3ccccc3o2)c(OC)cc1Cl	0	-10	20*	-6	16	8	18*	34*
CC(C)CN1C(=O)[C@@]2(CC(=O)N(C)C2c2ccccc2)c2cc(-n3cc(CCc4ccccc4)nn3)ccc21 (stereo not given in full)	x	x	x	x	-2	x	x	x
N#Cc1ccc(CSc2nnc(NC(=O)c3ccc4ncsc4c3)s2)cc1	1	-8	32*	6	60*	37*	30*	48*	Rev-erbA confirm=23*
N#Cc1c(-c2ccccc2)nc(SCC(=O)NC2CCCCC2)[nH]c1=O	0	-3	8	7	0	8	x	x
CCOc1ccc(-n2c(SCC(=O)Nc3cccc4ccccc34)nnc2-c2ccncc2)cc1	x	x	x	x	-2	x	x	x
CCOC(=O)c1nn(-c2cccc(OC)c2)c2nc(CC)c(C#N)c(=O)n12	0	2	28*	-14	37*	-2	21*	25*	Rev-erbA confirm=16
CCC[C@H]1[C@@H](OC(=O)Oc2ccc([N+](=O)[O-])cc2)CC[C@@]23CCCN2C(=O)CCC[C@@H]13	x	x	x	x	-3	x	x	x
CCCC1CCC2(CCC(=O)N2CCSc2ccccc2)CC1 (stereo not given)	x	x	x	x	7	x	x	x
CCOCCCn1c(=S)[nH]c2cc(C(=O)NCCc3ccccc3)ccc2c1=O	0	x	18*	-9	43*	7	23*	53*	Rev-erbA confirm=31*;RORg DNA counter=i
CCCC[n+]1ccn(C2=C([O-])c3ccccc3C(=O)/C2=N\S(=O)(=O)c2ccc(Br)cc2)c1	11*	14	-4	20	0	2	x	x	aDG glyco conf=13*
O=C(NC1=N[C@@]2(C=C3CCCCC3n3c(=O)n(-c4ccccc4)c(=O)n32)CN1Cc1ccccc1)c1ccccc1 (stereo not given in full)	x	x	x	x	2	x	x	x
CCOc1ncccc1C(=O)OCC(=O)Nc1ccc(Cl)cn1	0	x	-2	x	-1	x	x	x
O=C(CSc1nnc(COc2ccccc2)n1-c1ccccc1)Nc1ccc(S(=O)(=O)Nc2nccs2)cc1	x	x	x	x	-1	x	x	x
CN(NC(=O)c1ccccc1)C1=NS(=O)(=O)c2ccccc21	0	2	0	5	-5	-2	x	x
N#Cc1c(N)nc(SCC(=O)NCc2ccc3c(c2)OCO3)c(C#N)c1-c1cccs1	0	1	50*	9	85*	-11	23*	40*	Rev-erbA confirm=54*;RORg DNA counter=>40
CCOC(=O)c1cc(-c2ccc(F)cc2)n(CCC(=O)NC2CCN(Cc3ccccc3)CC2)c1C	8.4*	-8	-1	-1	3	-3	x	x	aDG glyco conf=3.5*
Cc1ccc(-n2nnnc2SCC(=O)c2ccc3c(c2)NC(=O)CO3)c(C)c1	0	2	13*	-8	25*	9	11*	30*	Rev-erbA confirm=24*
SMILES	aDG glyco act	p47phox inh	PG9 Ab binder	ZTA DNA inh	NR1D1 modulator	EBNA-1 inhibitor	PG9 binder conf	PGV04 Ab binding	others
CCN1C(=O)C2(C(C(=O)c3ccc(C)o3)=C(O)C(=O)N2CCCN2CCOCC2)c2ccccc21 (stereo not given)	0	-8	1	2	-1	-17	x	x
COc1cc(C#Cc2c(-c3cncn3C)n(C)c3ccc(Br)cc23)cc(OC)c1	5.0*	x	1	x	10	x	x	x	aDG glyco conf=1
CCc1ccc(NC(=O)CSc2nc3ncc(Br)cc3[nH]2)cc1	0	x	11*	-4	59*	11	27*	38*	Rev-erbA confirm=52*;RORg DNA counter=i
Cc1cccc2cc(C#N)c(SCC(=O)Nc3ccccc3N3CCOCC3)nc12	4.9*	-31	17*	4	48*	-6	17*	39*	aDG glyco conf=-1;Rev-erbA confirm=44*;RORg DNA counter=>40
COC(=O)c1ccc(CNC(=O)Cn2cnc3c(NCc4ccccc4)ncnc32)cc1	8.3*	x	-4	x	-2	x	x	x	aDG glyco conf=1
Cc1cc(C)c(C#N)c(SCCS(=O)(=O)Cc2ccc(Cl)cc2)n1	0	0	11*	-2	36*	22	22*	31*	Rev-erbA confirm=18*
COC[C@H]1CCCN1c1cccc2c1S(=O)(=O)N(C1CC1)CCCO2	x	x	x	x	6	x	x	x
CSc1nc(N)nc(SCC(=O)c2ccc(C)cc2)c1C#N	0	1	23*	5	17	-1	27*	35*
Cn1c2ccccc2c(=O)c2c(=O)n(Cc3ccccc3)c(-c3ccc(F)cc3)nc21	0	6	21*	19	28*	-5	28*	39*	Rev-erbA confirm=30*
CCCn1c(=N)n(CC(=O)c2ccc(Cl)cc2)c2ccccc21	3.8*	x	0	-15	-7	-4	x	x	aDG glyco conf=6.0*
COc1ccc(C(=O)C2(C(=O)Nc3cc(C)cc(C)c3)CC(c3ccccc3C(F)(F)F)=NO2)cc1 (stereo not given)	x	x	x	x	1	x	x	x
CN(CCO)c1cccc2c1S(=O)(=O)N(Cc1cn(Cc3ccc(Cl)cc3)nn1)Cc1ccccc1O2	x	x	x	x	2	x	x	x
Brc1ccc2ncnc(NCc3ccccc3)c2c1	8.2*	-5	0	-3	-1	0	x	x	aDG glyco conf=3.4*
O=C(COC(=O)c1cccnc1SCC(=O)NCc1ccccc1)NCc1ccccc1	0	-39	32*	-12	53*	-5	37*	53*	Rev-erbA confirm=52*;RORg DNA counter=>40
CCOC(=O)CSc1nc(-c2ccncc2)ccc1C#N	1	-3	-1	18	-3	3	x	x
COc1ccc(C(=O)NCCNc2nc3c(C)cccc3cc2C#N)cc1	0	x	1	0	1	3	x	x

Assay outcomes as filed in PubChem.
